# From the supplement of paper PMC8728848
# Many of the other results were omitted from the sample, so the strongest signals are more common in it than they were.
# B1: CVN-E41G (protein)
# chain: MHHHHHHENLYFQSGNFSQACYNSAIQGSVLTSTCIRTNGGYNTSSIDLNSVIGNVDGSLKWQGSNFIETCRNTQLAGSSELAAECKTRAQQFVSTKINLDDHIAAIDGTLKYE
# Key:
# Assay in all cases: glycan array binding signal (z-score within array); higher = stronger binding
# Details in all cases: glycan notation: IUPAC condensed, linker removed; mutation: E41G
# [1] = target: Fuc(a1-2)Gal(b1-3)GalNAc
# Procedure, shortened: (§1)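 Arrays were curated from the Consortium for Functional Glycomics database, 3228 in total, and kept only where the protein sequence was available. Binding is expressed as a within-array Z-score. This score was averaged across arrays of the same protein sequence at different concentrations or buffers and across linkers, and negative values can be read as non-binding.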
# [2] = target: Fuc(a1-2)Gal(b1-3)GlcNAc(b1-3)GalNAc
# Procedure, shortened: as §1
# [3] = target: Fuc(a1-2)Gal(b1-3)GlcNAc(b1-3)[Fuc(a1-2)Gal(b1-3)GlcNAc(b1-6)]GalNAc
# Procedure, shortened: as §1
# [4] = target: Fuc(a1-2)Gal(b1-3)GlcNAc6S
# Procedure, shortened: as §1
# [5] = target: Fuc(a1-2)Gal(b1-3)[Fuc(a1-4)]GlcNAc
# Procedure, shortened: as §1
# [6] = target: Fuc(a1-2)Gal(b1-4)GlcNAc6S
# Procedure, shortened: as §1
# [7] = target: Fuc(a1-2)Gal(b1-4)[Fuc(a1-3)]GlcNAc(b1-2)[Fuc(a1-2)Gal(b1-4)[Fuc(a1-3)]GlcNAc(b1-4)]Man(a1-3)[Fuc(a1-2)Gal(b1-4)[Fuc(a1-3)]GlcNAc(b1-2)Man(a1-6)]Man(b1-4)GlcNAc(b1-4)GlcNAc
# Procedure, shortened: as §1
# [8] = target: Fuc(a1-2)Gal6S(b1-4)Glc6S
# Procedure, shortened: as §1
# [9] = target: Fuc(a1-2)[Gal(a1-3)]Gal(b1-4)Glc
# Procedure, shortened: as §1
# [10] = target: Fuc(a1-2)[Gal(a1-3)]Gal(b1-4)GlcNAc(b1-2)Man(a1-3)[Fuc(a1-2)[Gal(a1-3)]Gal(b1-4)GlcNAc(b1-2)Man(a1-6)]Man(b1-4)GlcNAc(b1-4)GlcNAc
# Procedure, shortened: as §1
# [11] = target: Fuc(a1-2)[Gal(a1-3)]Gal(b1-4)GlcNAc(b1-3)GalNAc
# Procedure, shortened: as §1
# [12] = target: Fuc(a1-2)[GalNAc(a1-3)]Gal(b1-3)GlcNAc(b1-2)Man(a1-3)[Fuc(a1-2)[GalNAc(a1-3)]Gal(b1-3)GlcNAc(b1-2)Man(a1-6)]Man(b1-4)GlcNAc(b1-4)[Fuc(a1-6)]GlcNAc
# Procedure, shortened: as §1
# [13] = target: Fuc(a1-2)[GalNAc(a1-3)]Gal(b1-4)GlcNAc(b1-3)Gal(b1-4)GlcNAc(b1-3)Gal(b1-4)GlcNAc
# Procedure, shortened: as §1
# [14] = target: Gal(a1-3)Gal(b1-3)GlcNAc
# Procedure, shortened: as §1
# [15] = target: Gal(a1-3)Gal(b1-3)[Fuc(a1-4)]GlcNAc(b1-2)Man(a1-3)[Gal(a1-3)Gal(b1-3)[Fuc(a1-4)]GlcNAc(b1-2)Man(a1-6)]Man(b1-4)GlcNAc(b1-4)GlcNAc
# Procedure, shortened: as §1
# [16] = target: Gal(b1-2)Gal
# Procedure, shortened: as §1
# [17] = target: Gal(b1-3)GalNAc(a1-3)[Fuc(a1-2)]Gal(b1-4)Glc
# Procedure, shortened: as §1
# [18] = target: Gal(b1-3)GlcNAc(b1-2)Man(a1-3)[Gal(b1-3)GlcNAc(b1-2)Man(a1-6)]Man(b1-4)GlcNAc(b1-4)GlcNAc
# Procedure, shortened: as §1
# [19] = target: Gal(b1-3)GlcNAc(b1-2)Man(a1-3)[Gal(b1-3)GlcNAc(b1-2)Man(a1-6)]Man(b1-4)GlcNAc(b1-4)[Fuc(a1-6)]GlcNAc
# Procedure, shortened: as §1
# [20] = target: Gal(b1-3)GlcNAc(b1-3)Gal(b1-3)GlcNAc
# Procedure, shortened: as §1
# [21] = target: Gal(b1-3)GlcNAc(b1-3)Gal(b1-4)GlcNAc(b1-2)[Gal(b1-3)GlcNAc(b1-3)Gal(b1-4)GlcNAc(b1-6)]Man(a1-6)[Gal(b1-3)GlcNAc(b1-3)Gal(b1-4)GlcNAc(b1-2)Man(a1-3)]Man(b1-4)GlcNAc(b1-4)[Fuc(a1-6)]GlcNAc
# Procedure, shortened: as §1
# [22] = target: Gal(b1-3)[Fuc(a1-4)]GlcNAc(b1-3)Gal(b1-4)[Fuc(a1-3)]GlcNAc
# Procedure, shortened: as §1
# [23] = target: Gal(b1-3)[Neu5Ac(b2-6)]GalNAc
# Procedure, shortened: as §1
# [24] = target: Gal(b1-4)GlcNAc(b1-2)Man(a1-3)[Gal(b1-4)GlcNAc(b1-2)Man(a1-6)]Man(b1-4)GlcNAc(b1-4)[Fuc(a1-6)]GlcNAc
# Procedure, shortened: as §1
# [25] = target: Gal(b1-4)GlcNAc(b1-2)[Gal(b1-4)GlcNAc(b1-4)]Man(a1-3)[Gal(b1-4)GlcNAc(b1-2)Man(a1-6)]Man(b1-4)GlcNAc(b1-4)GlcNAc
# Procedure, shortened: as §1
# [26] = target: Gal(b1-4)GlcNAc(b1-3)Gal(b1-4)GlcNAc(b1-3)Gal(b1-4)GlcNAc(b1-3)Gal(b1-4)GlcNAc(b1-2)[Gal(b1-4)GlcNAc(b1-3)Gal(b1-4)GlcNAc(b1-3)Gal(b1-4)GlcNAc(b1-3)Gal(b1-4)GlcNAc(b1-6)]Man(a1-6)[Gal(b1-4)GlcNAc(b1-3)Gal(b1-4)GlcNAc(b1-3)Gal(b1-4)GlcNAc(b1-3)Gal(b1-4)GlcNAc(b1-2)Man(a1-3)]Man(b1-4)GlcNAc(b1-4)[Fuc(a1-6)]GlcNAc
# Procedure, shortened: as §1
# [27] = target: Gal(b1-4)GlcNAc(b1-3)Gal(b1-4)[Fuc(a1-3)]GlcNAc(b1-3)Gal(b1-4)[Fuc(a1-3)]GlcNAc
# Procedure, shortened: as §1
# [28] = target: Gal4S6S(b1-4)GlcNAc
# Procedure, shortened: as §1
# [29] = target: Gal6S(b1-4)Glc
# Procedure, shortened: as §1
# [30] = target: GalNAc(b1-3)Gal(a1-4)Gal(b1-4)GlcNAc
# Procedure, shortened: as §1
binder,measurement,setting,value
B1,glycan array binding signal (z-score),[1],-0.178
same,glycan array binding signal (z-score),[2],-0.168
same,glycan array binding signal (z-score),[3],-0.093
same,glycan array binding signal (z-score),[4],-0.182
same,glycan array binding signal (z-score),[5],-0.157
same,glycan array binding signal (z-score),[6],-0.144
same,glycan array binding signal (z-score),[7],0.014
same,glycan array binding signal (z-score),[8],-0.023
same,glycan array binding signal (z-score),[9],-0.166
same,glycan array binding signal (z-score),[10],-0.122
same,glycan array binding signal (z-score),[11],-0.189
same,glycan array binding signal (z-score),[12],0.532
same,glycan array binding signal (z-score),[13],-0.163
same,glycan array binding signal (z-score),[14],-0.138
same,glycan array binding signal (z-score),[15],1
same,glycan array binding signal (z-score),[16],-0.147
same,glycan array binding signal (z-score),[17],-0.175
same,glycan array binding signal (z-score),[18],0.069
same,glycan array binding signal (z-score),[19],-0.141
same,glycan array binding signal (z-score),[20],-0.13
same,glycan array binding signal (z-score),[21],1.02
same,glycan array binding signal (z-score),[22],-0.151
same,glycan array binding signal (z-score),[23],-0.158
same,glycan array binding signal (z-score),[24],-0.15
same,glycan array binding signal (z-score),[25],-0.165
same,glycan array binding signal (z-score),[26],-0.125
same,glycan array binding signal (z-score),[27],-0.099
same,glycan array binding signal (z-score),[28],-0.19
same,glycan array binding signal (z-score),[29],-0.138
same,glycan array binding signal (z-score),[30],-0.154
